Source: PubChem BioAssay
The list is not random: actives were taken first. Their share in the collection is about 9.6%.
Cav3 T inh: Cav3.2 calcium influx blockers – cell-based, Fluo-4 calcium fluorescence, FDSS, MLSMR library, primary screen. actives 4% (n = 100,000). B-score at 10 µM. Voltage-dependent T-type calcium channel subunit alpha-1H (Homo sapiens), O95180. Cav3.2-expressing cells; stronger effect = lower value;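 active = single-dose well whose peak fluorescence ratio is a statistical outlier from its plate by either plate-standardised score or position-corrected B-score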
PLAP activator: PLAP enzyme activators, biochemical, luminescence, HTS | activation fold at 20 µM | Alkaline phosphatase, placental type (Homo sapiens), P05187 | purified PLAP enzyme, luminescent substrate read-out; stronger effect = higher value | actives 1.2% (n = 96,000); in the data active = activation fold above about 2
DAT uptake mod: changed hDAT dopamine uptake under cocaine IC80, either direction, primary screen, cocaine antagonist project, cell-based, LLC-PK1 hDAT, [14C]-dopamine uptake, MLSMR; Sodium-dependent dopamine transporter (Homo sapiens), Q01959; LLC-PK1 hDAT cells, [14C]-dopamine uptake with cocaine IC80; actives deviate in either direction; B-score at 10 µM; actives 1.3% (n = 110,000);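 active = Z score or B-score, a plate-position-corrected score, falls beyond the plate's 99.7% confidence bounds, in either direction; inactive = both scores lie inside the 99.7% bounds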;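 also: scored against the spread of the other compound wells on the same plate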
Target sequence (Q01959 whole entry, looked up): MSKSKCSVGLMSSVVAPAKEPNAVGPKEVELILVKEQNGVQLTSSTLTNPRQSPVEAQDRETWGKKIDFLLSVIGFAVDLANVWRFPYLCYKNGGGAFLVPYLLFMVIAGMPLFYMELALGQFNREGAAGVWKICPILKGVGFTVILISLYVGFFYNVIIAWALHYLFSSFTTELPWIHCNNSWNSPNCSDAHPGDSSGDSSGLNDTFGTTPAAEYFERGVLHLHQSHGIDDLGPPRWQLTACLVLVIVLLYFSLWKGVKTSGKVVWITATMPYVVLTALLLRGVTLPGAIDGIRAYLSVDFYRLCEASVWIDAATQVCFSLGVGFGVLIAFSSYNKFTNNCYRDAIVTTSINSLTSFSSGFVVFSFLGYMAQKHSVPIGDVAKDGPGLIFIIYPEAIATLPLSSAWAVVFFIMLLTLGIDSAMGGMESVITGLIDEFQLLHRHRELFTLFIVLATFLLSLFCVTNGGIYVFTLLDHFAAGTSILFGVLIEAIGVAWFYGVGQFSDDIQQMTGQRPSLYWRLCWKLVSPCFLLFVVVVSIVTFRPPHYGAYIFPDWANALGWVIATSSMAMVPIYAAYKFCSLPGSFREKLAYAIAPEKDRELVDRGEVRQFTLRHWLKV
PostGolgi ctrl: growth inhibition of yeast control strain, primary screen, counter-screen for post-Golgi transport modulator project | efflux-deficient yeast background strain, growth absorbance A615, 16 h | inhibition, % at 10 µM | actives 5% (n = 98,000)
PostGolgi yeast: phenotypic screen on post-Golgi transport, primary screen | post-Golgi transport phenotypic cell assay | inhibition, % at 10 µM | actives 0.9% (n = 98,000) | AID 739, 2007;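 also: yeast cells grown in 1536-well plates; yeast grown about 18 h at 30C before absorbance read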
* hit, by the source's call; / = no result shown. Rule as the data show it, unless noted: active = inhibition above about 30%; inactive = the rest.

SMILES | Cav3 T inh | PLAP activator | DAT uptake mod | PostGolgi ctrl | PostGolgi yeast
COc1ccc(/C=C/C(=O)NC(=S)NNC(=O)c2cccnc2)cc1OC | -0.81 | 2* | -1.2 | 9 | -4
O=C(COc1cccc2ccccc12)NNC(=O)C1CCCO1 (stereo not given) | -0.9 | 2.2* | -0.052 | 17 | 0
CCc1nc(NCCc2ccccn2)c2nnn(Cc3ccccc3F)c2n1 | -1.2 | 1.4 | 1.4 | 15 | -8
Cc1ccccc1N(C(=O)c1cccs1)c1nc2ccccc2s1 | / | 1 | / | 35* | 1
Cn1c(CN2CCCC2)nc2cc(NS(=O)(=O)c3ccccc3)ccc21 | 0.27 | 1 | 0.74 | 6 | -1
N#Cc1ccc2ccn(CC(=O)NCc3ccccc3)c2c1 | -1.8 | 1.1 | -0.47 | 7 | 5
O=C1CSC(c2cn(-c3ccccc3)nc2-c2ccccc2)N1Cc1ccco1 (stereo not given) | -4.7* | 1.7 | -0.049 | 53* | 4
O=C(Nc1ccc2c(c1)CCC2)c1cc(S(=O)(=O)N2CCN(c3ccccc3)CC2)ccc1Cl | -2.7 | 1.3 | 0.59 | 23 | 13
CC1=C(OC(=O)c2ccccc2)C(C)(C)C(c2ccc(Br)cc2)OC1=O (stereo not given) | -7.1* | 0.7 | 0.66 | 13 | -5
O=C(N/N=C/c1ccc(Sc2nc3ccccc3s2)c([N+](=O)[O-])c1)c1ccccn1 | -0.02 | 1.1 | 0.048 | -2 | 2
N#Cc1nc(-c2ccco2)oc1NCc1ccco1 | 0.44 | 0.8 | -1.3 | 7 | 6
COc1ccc(C2NC(=O)c3sc(=S)n(-c4ccccc4)c3N2)cc1 (stereo not given) | -8.4* | 0.9 | -0.51 | 4 | 2
Cc1ccc(-c2[nH]c3ccccc3c2C(C[N+](=O)[O-])c2ccco2)cc1 (stereo not given) | -0.85 | 1.2 | -0.81 | 30* | 3
CC(C)(C)NC(=O)CC(CC(=O)O)c1ccccc1 (stereo not given) | 0.77 | 1 | -0.32 | 12 | -9
O=C(OCn1nnc2ccccc2c1=O)c1cn(-c2ccccc2)nc1-c1cccnc1 | / | 0.8 | 0.34 | 4 | 34*
Cc1ccc(NC(=O)N2CCC(C(=O)NCC(C)C)CC2)cc1 | 0.68 | 0.8 | -1.1 | -2 | 21
O=C(CSc1nc(C2CC2)nc2ccccc12)N1CCc2ccccc2C1 | / | 1 | / | 68* | -6
COC(=O)c1cc(OC)c(OC)cc1NC(=O)CN1CCCCC1 | 0.22 | 1 | 0.59 | 16 | 0
Cc1c(O)ccc(/C(Cc2ccc3ccccc3n2)=N\O)c1O | -4.8* | 1.1 | 1.3 | -6 | -1
O=C(c1c(Cl)cccc1Cl)N1CCN(c2ccccn2)CC1 | 1.3 | 0.9 | 0.43 | -11 | -3
Cc1ccc(CSc2nc3ccncc3n2CC(=O)Nc2cc(C)cc(C)c2)cc1 | 0.051 | / | 0.0058 | / | /
CCOc1ccc(C2=Nn3c(nnc3-c3ccccc3OC)SC2)cc1 | -5.3* | 1.3 | 0.25 | 18 | 5
O=C(CCNc1ccc(F)c(Cl)c1)c1ccco1 | -1.6 | 0.8 | -0.14 | 0 | -8
CCOC(=O)N1CCN(S(=O)(=O)c2cc(Br)cc3c2N(C(=O)CC)CC3)CC1 | -0.15 | 1 | -0.019 | 1 | 20
CCC(=O)Nc1ccc(Cl)c(NC(=O)C(C)C)c1 | 0.37 | 0.9 | -0.63 | 19 | 0
SMILES | Cav3 T inh | PLAP activator | DAT uptake mod | PostGolgi ctrl | PostGolgi yeast
O=C(CSc1ncn[nH]1)Nc1ccccc1Sc1ccc(Cl)cc1 | -3.9 | 1.6 | -0.57 | 4 | -4
CCN(C(=O)COC(=O)c1ccc(OCc2c(C)noc2C)cc1)c1ccccc1 | -0.92 | 1.7 | 1.1 | -5 | -15
CCOC(=O)Cn1nnc2c(sc3nc4c(c(-c5ccc(Cl)cc5)c32)CCC4)c1=O | -2.3 | 1.5 | 0.39 | 34* | -5
Cc1cc(NC(=O)CCCS(=O)(=O)c2nc(-c3cccs3)cc(C(F)(F)F)n2)no1 | 1.5 | 1 | -0.39 | 35* | 13
Cn1c2ccccc2c2ncn(CCC3=CCCCC3)c(=O)c21 | -1.9 | 0.9 | 0.11 | 34* | -4
Cc1cc(C)n2cc(CSc3nc4cc(Cl)ccc4o3)nc2n1 | -0.55 | 1.5 | 4* | 12 | -2
COc1cc(C(CCN2CCOCC2)c2c(OC)cc(OC)c3c(C)cc(=O)oc23)cc(OC)c1OC (stereo not given) | 1.6 | / | 2.8* | / | /
Cc1ccc(C(C(=O)NC2CCCC2)N(Cc2cccs2)C(=O)c2csnn2)o1 (stereo not given) | 0.33 | / | -0.036 | / | /
O=C(NC(=S)N1CCN(c2c(Cl)cccc2[N+](=O)[O-])CC1)c1cccs1 | -4.3* | 1.3 | 0.36 | -10 | 0
